Sampled rows, rich in hits. Any-hit rate of the full collection: about 11%.
NIH3T3 tox: kills NIH 3T3 cells. NIH 3T3 viability, CellTiter-Glo ATP luminescence, 48-72 h. Potency, µM (series often up to 96.7 µM), usual class: inhibitors. actives 4.3% (n = 94,000). AID 1345082; note: nearly all actives have a fitted effect of over 55% in size
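Cytotoxicity was measured by CellTiter-Glo ATP luminescence after 48 or 72 h compound exposure at 37 °C. Mouse NIH 3T3 fibroblasts were seeded at 400 cells/well and dosed by 23 nL pin transfer.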
HEK cytotox: HEK 293 cell cytotoxicity; AID 1345083; actives 6.6% (n = 94,000); Potency, µM (top dose mostly 115 µM), most hits filed as inhibitors; HEK 293 viability, ATP luminescence (CellTiter-Glo), 48-72 h; note: nearly all actives have a fitted effect of over 60% in size
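Read-out: CellTiter-Glo ATP luminescence. Cells: HEK 293, 250 cells/well. Exposure: 48 or 72 hr, 37 degree Celsius.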
hNpr1 antagonist: blocks ANP-stimulated signaling of human Npr1 receptor | P16066 | HEK293 hNpr1 GloSensor cGMP, ANP-stimulated luminescence | Potency, µM (top dose mostly 46.3 µM), actives largely listed as inhibitors | actives 1.6% (n = 76,000) | AID 1347048; calls by dose curve; note: nearly all actives have a fitted effect of over 60% in size
Target sequence (P16066 whole entry, looked up): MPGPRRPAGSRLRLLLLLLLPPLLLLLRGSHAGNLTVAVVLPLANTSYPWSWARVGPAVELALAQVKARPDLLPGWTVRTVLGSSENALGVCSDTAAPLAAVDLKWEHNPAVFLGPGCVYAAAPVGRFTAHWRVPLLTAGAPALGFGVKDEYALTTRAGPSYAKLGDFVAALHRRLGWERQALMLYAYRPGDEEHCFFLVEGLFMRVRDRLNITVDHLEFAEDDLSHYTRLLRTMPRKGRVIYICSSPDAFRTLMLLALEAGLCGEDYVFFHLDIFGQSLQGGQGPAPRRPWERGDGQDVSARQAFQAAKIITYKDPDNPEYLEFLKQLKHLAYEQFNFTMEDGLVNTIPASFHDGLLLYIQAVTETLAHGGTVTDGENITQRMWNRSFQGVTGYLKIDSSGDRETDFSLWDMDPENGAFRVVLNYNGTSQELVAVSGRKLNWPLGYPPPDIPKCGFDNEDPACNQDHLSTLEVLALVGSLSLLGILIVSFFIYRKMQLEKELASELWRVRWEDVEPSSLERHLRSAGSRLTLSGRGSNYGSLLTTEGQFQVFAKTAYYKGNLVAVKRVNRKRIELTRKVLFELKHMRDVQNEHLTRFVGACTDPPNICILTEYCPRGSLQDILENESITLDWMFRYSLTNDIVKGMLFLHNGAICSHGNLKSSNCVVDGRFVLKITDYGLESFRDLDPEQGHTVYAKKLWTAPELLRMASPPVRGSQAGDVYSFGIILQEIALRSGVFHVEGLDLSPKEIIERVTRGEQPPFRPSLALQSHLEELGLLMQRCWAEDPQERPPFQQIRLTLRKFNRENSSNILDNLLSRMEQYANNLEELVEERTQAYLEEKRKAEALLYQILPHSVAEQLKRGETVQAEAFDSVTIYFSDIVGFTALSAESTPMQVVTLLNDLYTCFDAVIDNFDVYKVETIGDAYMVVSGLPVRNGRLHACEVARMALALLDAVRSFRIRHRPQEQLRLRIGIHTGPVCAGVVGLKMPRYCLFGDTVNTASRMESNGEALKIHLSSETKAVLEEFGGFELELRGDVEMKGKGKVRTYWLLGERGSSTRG
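HEK293 cells stably expressing human Npr1 and cGMP GloSensor pGS-40F, loaded 2 h with 2% GloSensor reagent, given compound 30 min at room temperature. Luminescence read before and 20 min after 0.1 nM hNppA.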
Luciferase inh: inhibitors of firefly (Photinus pyralis) luciferase; P08659; purified P. pyralis luciferase, luminescence, biochemical; Potency, µM (doses to about 115 µM), actives largely listed as inhibitors; actives 2.5% (n = 76,000); note: nearly all actives have a fitted effect of over 65% in size
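Luminescence read by CCD imager after adding enzyme (10nM final) to wells holding compound, titrated in qHTS. Substrates 10uM each D-luciferin and ATP; buffer 50mM Tris acetate pH 7.5, 10mM Mg acetate, Tween-20, BSA.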
Each line names hits and unclear results; the compound was inactive in the other large screens. Unless noted, calls come from the whole dose curve; as a rule, active = well fitted curve in the direction sought with a large enough effect; inconclusive = small, poorly fitted or top-dose-only effect, or another doubt; inactive = no such curve, though single readings can be large; an effect the other way counts as inactive or inconclusive.

Cc1noc(C2CC3(CCN(C(=O)C4(c5ccccc5)CC4)CC3)CN2C)n1 (stereo unspecified)	none (no result: hNpr1 antagonist, Luciferase inh)
CSc1ccc(CNC(=O)c2ccc3c(c2)N(C)C2CCCCN2C3=O)cc1 (stereo unspecified)	HEK cytotox inconclusive, Luciferase inh inconclusive
COCC(=O)NC1CCC12CCN(Cc1cccnc1)CC2 (stereo unspecified)	none (no result: hNpr1 antagonist, Luciferase inh)
CCc1nc(-c2c3n(c(=O)n(CC(=O)Nc4ccc(Cl)cc4)c2=O)CCCC3)no1	NIH3T3 tox inconclusive
O=C(Nc1cccc(C(F)(F)F)c1)N1C[C@@H](F)[C@@H](OCc2nc3ccccc3[nH]2)C1	NIH3T3 tox 100µM, HEK cytotox 100µM
Fc1ccc(OCC2CCCN(c3ccc(Cn4ccnc4)cn3)C2)cc1 (stereo unspecified)	NIH3T3 tox inconclusive, HEK cytotox inconclusive
COc1ccc(S(=O)(=O)N[C@H]2C[C@@H](c3nc(-c4ccc(C)cc4)no3)N(C)C2)cc1	NIH3T3 tox inconclusive, HEK cytotox 79µM, hNpr1 antagonist inconclusive, Luciferase inh 25µM
NCc1cccc(-c2ccc(OC(F)(F)F)cc2)c1	NIH3T3 tox 31.6µM, HEK cytotox 39.8µM (no result: hNpr1 antagonist, Luciferase inh)
CC1=C[C@@H](CNCc2ccccn2)[C@H](C(C)C)C[C@H]1Cc1nnc(-c2ccccc2F)o1	NIH3T3 tox inconclusive, HEK cytotox 22µM
Oc1cc(-c2csc3ccccc23)cc2c1OCCNC2	NIH3T3 tox inconclusive, HEK cytotox 20µM
O=S(=O)(c1ccc2c(c1)OCCO2)N1CCC(Cc2nc(-c3cccnc3)n[nH]2)C1 (stereo unspecified)	none
Cc1ccc(-n2nc(C)c([C@@H]3C=C[C@@H](NC(=O)NC4CCCCC4)C3)c2C)cc1Cl	NIH3T3 tox inconclusive, HEK cytotox inconclusive, Luciferase inh 8.9µM
CCOc1cc(C(=O)N2CCN(c3cc(-c4ccc(F)cc4)[nH]n3)CC2)cc(OCC)c1OCC	NIH3T3 tox inconclusive, HEK cytotox inconclusive
COc1ccc(Cl)cc1S(=O)(=O)N1CCCC(Cn2c(C)nc3cccnc32)C1 (stereo unspecified)	NIH3T3 tox inconclusive, HEK cytotox inconclusive
O=C(c1c(F)cccc1F)N1CCC2(CC1)N=C(c1ccc(Cl)cc1)NO2	HEK cytotox inconclusive, hNpr1 antagonist inconclusive
O=C(C1CCN(S(=O)(=O)N2CCOCC2)CC1)N1CCC(CCOc2ccc(F)cc2)C1 (stereo unspecified)	NIH3T3 tox inconclusive, HEK cytotox 44.7µM (no result: hNpr1 antagonist, Luciferase inh)
COCCCNC(=O)C1CCN(C(=O)c2ccc(-c3ccccc3OC)cc2)CC1	none (no result: hNpr1 antagonist, Luciferase inh)
COc1ccc(-c2nc(-c3c(C)noc3C)cc3cc(CO)oc23)cn1	NIH3T3 tox inconclusive, HEK cytotox inconclusive
Cc1ccc(NC2=N[C@H]3[C@@H](O)[C@H](O)C[C@H](C(=O)N(C)Cc4ccccc4)[C@H]3S2)cc1	Luciferase inh 32µM
COc1ccc(-c2ccc(C(=O)N(C)CC#N)cc2)nn1	none (no result: hNpr1 antagonist, Luciferase inh)
O=C(Cc1c[nH]c2ncc(-c3ccc4c(c3)OCO4)cc12)N1CCOCC1	NIH3T3 tox 25µM, HEK cytotox inconclusive, hNpr1 antagonist inconclusive, Luciferase inh inconclusive
CCOc1cccc(-c2noc(-c3ncn4c3COC(c3ccc(OC)cc3)C4)n2)c1 (stereo unspecified)	NIH3T3 tox 22µM, HEK cytotox 22µM
COc1ccc(C(=O)N2CCc3nn(Cc4ccccc4)c(=O)n3CC2)cc1F	none
COCC1CN(Cc2ccc(Cl)cc2)CC12CCNCC2 (stereo unspecified)	NIH3T3 tox inconclusive, HEK cytotox inconclusive
O=C1c2cnc(-c3cccnc3)nc2OCCN1Cc1ccccc1	HEK cytotox inconclusive
O=C(Cc1ccccc1)N1CCC(Oc2cnc3c(ccn3-c3cncnc3)c2)CC1	NIH3T3 tox inconclusive, HEK cytotox 56µM
Cc1ccc(CNC(=O)c2ccc3c(c2)CN(Cc2cncs2)CCO3)cc1	HEK cytotox inconclusive
COc1ccccc1CN1CC[C@@H]2OCC(=O)N(Cc3c[nH]c4ccccc34)[C@H]2CC1	NIH3T3 tox inconclusive, HEK cytotox inconclusive
CC(C)C[C@@H]1N[C@H](C(=O)N2CCCC2)Cc2cn(Cc3nccn3C)c3cccc1c23	HEK cytotox inconclusive
COc1cccc(NC(=O)c2ccc3c(c2)N(C)C2CCCCCN2C3=O)c1 (stereo unspecified)	NIH3T3 tox inconclusive, HEK cytotox inconclusive, Luciferase inh inconclusive
CN(Cc1cccnc1)C1CN(C(=O)c2cnn(C)c2)C1	Luciferase inh 28µM
O=C(Cc1ccccc1F)NC1CCN(c2cc(-c3cccs3)[nH]n2)C1 (stereo unspecified)	NIH3T3 tox inconclusive, HEK cytotox 16µM
CC(C)c1nc(-c2ccc(OC3CCN(C(=O)Cc4ccccc4F)C3)cc2)no1 (stereo unspecified)	NIH3T3 tox inconclusive, HEK cytotox 35µM (no result: hNpr1 antagonist, Luciferase inh)
CCC(NC(=O)c1ccc2nc(-c3ccc(F)cc3)cn2c1)c1cccnc1 (stereo unspecified)	NIH3T3 tox inconclusive, HEK cytotox inconclusive, Luciferase inh 16µM
O=C(C1CCN(c2nccc(Nc3ccccc3Cl)n2)CC1)N1CCOCC1	HEK cytotox inconclusive (no result: hNpr1 antagonist, Luciferase inh)
Cc1cc(C)n(CC(=O)N2CC(N(C)Cc3cccnc3)C2)n1	Luciferase inh 35µM
COc1cc(NC(=O)O[C@@H]2CC[C@]3(C)C(CC[C@@H](O)[C@H]3CC(=O)N3CCCCC3)[C@]2(C)CO)cc(OC)c1OC (stereo partly specified)	NIH3T3 tox inconclusive, HEK cytotox inconclusive
CNCCNC(=O)C1CCN(c2nc(-c3ccccc3)nc3c2CCC3)CC1	NIH3T3 tox inconclusive, HEK cytotox inconclusive
Cc1nc(-c2ccc(F)cc2)n(CC(=O)Nc2ccc(F)cc2)c(=O)c1CCO	NIH3T3 tox inconclusive, HEK cytotox inconclusive
CC(C)c1ccc(NC(=O)c2ccc3c(c2)N(C)C2CCCN2C3=O)cc1 (stereo unspecified)	NIH3T3 tox inconclusive, HEK cytotox 45µM, Luciferase inh 16µM
COC(=O)[C@@H]1Cc2c([nH]c3ccccc23)[C@H]2C[C@@H](NCc3cccs3)C[C@@H](c3ccccc3F)N21	NIH3T3 tox inconclusive, HEK cytotox 39.8µM
COCCNc1ncc(-c2ccccc2)c2c1OCC2	NIH3T3 tox inconclusive, HEK cytotox inconclusive, Luciferase inh 28µM
COc1ccc(CNC(=O)CC[C@@H]2CNC(=O)[C@@H]3C[C@H](NCc4ccccc4)CN23)cc1	none
Cn1cc(CN2CCOC[C@H]2c2nc(C(C)(C)C)co2)c2ccccc21	NIH3T3 tox inconclusive, HEK cytotox 89.1µM
COCC(=O)Nc1ccc([C@@H](O)[C@H]2COCC(=O)N2Cc2ccc(F)cc2)cc1	none
c1ccc(CO[C@H]2COCCN(c3nc4ccccc4s3)C2)cc1	NIH3T3 tox inconclusive, HEK cytotox 112µM, Luciferase inh inconclusive
CCN1C(=O)C2CC3(CCN(C(=O)NCCCOC)CC3)CN2C1=O (stereo unspecified)	none
CCc1nc2c(c(-c3ccc(Cl)cc3)n1)CN(Cc1ccc(C)cc1)CC2	NIH3T3 tox 25µM, HEK cytotox inconclusive
Cc1ccc(CNC(=O)Cn2c(-c3ccccc3)nc(C)c(CCO)c2=O)cc1	NIH3T3 tox inconclusive, HEK cytotox 79µM
O=C(NCc1ccc(F)c(F)c1)C1CCc2nnc(-c3cccc(C(F)(F)F)c3)n21 (stereo unspecified)	HEK cytotox inconclusive (no result: hNpr1 antagonist, Luciferase inh)

Screening data as filed in PubChem BioAssay.
